Source: PubChem BioAssay (NCI)
About 83,000 compounds went through this panel and 20% of them were active in at least one assay; those are over-represented in the sample as a whole.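 For each line, cells grew in 96-well plates with the test compound present at a single concentration for 48 hours.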 Activity calls are given as the source filed them. Rule for the calls: active = growth percent below 10; inactive = the rest.

What was measured:
Assay in all cases: NCI-60 one-dose screen, 48 h (100 = growth as untreated, 0 = no growth, -100 = all killed)
Conditions in all cases: 10 µM unless noted
DU-145 prostate = tested on: DU-145 prostate
K-562 leukemia = tested on: K-562 leukemia
MALME-3M melanoma = tested on: MALME-3M melanoma
MDA-MB-231 breast = tested on: MDA-MB-231 breast
RXF 393 renal = tested on: RXF 393 renal
SF-268 CNS = tested on: SF-268 CNS
SF-295 CNS = tested on: SF-295 CNS
SF-539 CNS = tested on: SF-539 CNS
UACC-257 melanoma = tested on: UACC-257 melanoma
M14 melanoma = tested on: M14 melanoma
HCT-15 colon = tested on: HCT-15 colon
HT29 colon = tested on: HT29 colon
SNB-75 CNS = tested on: SNB-75 CNS
SNB-19 CNS = tested on: SNB-19 CNS
U251 CNS = tested on: U251 CNS
PC-3 prostate = tested on: PC-3 prostate
SK-MEL-5 melanoma = tested on: SK-MEL-5 melanoma
UACC-62 melanoma = tested on: UACC-62 melanoma
LOX IMVI melanoma = tested on: LOX IMVI melanoma
SK-MEL-28 melanoma = tested on: SK-MEL-28 melanoma

Measured: growth

Cc1c2cccnc2c(C)c2c1c1cc(CO)ccc1n2C
inactive: DU-145 prostate 25.3% | MALME-3M melanoma 16.8% | MDA-MB-231 breast 19.9% | RXF 393 renal 30.2% | SF-268 CNS 28.8% | SF-295 CNS 24.7% | SF-539 CNS 23.2% | M14 melanoma 29.8% | HCT-15 colon 18.7% | HT29 colon 16% | SNB-75 CNS 45.5% | SNB-19 CNS 21.1% | U251 CNS 14% | PC-3 prostate 31% | SK-MEL-5 melanoma 30.6% | SK-MEL-28 melanoma 30.6%
active: K-562 leukemia 9.28% | UACC-257 melanoma -1.38% | UACC-62 melanoma -16.6% | LOX IMVI melanoma 8.95%

C#CCO[C@H]1CC(CC#C)(CC#C)C(=O)[C@@H]2[C@H]1[C@H]1C[C@@H]3[C@@]4(C)CCC[C@@](C)(C(=O)OC)[C@@H]4CC[C@@]23C=C1C(C)C
active: MALME-3M melanoma -35.9% | LOX IMVI melanoma -86.6%
inactive: DU-145 prostate 97.7% | K-562 leukemia 88.9% | MDA-MB-231 breast 89.3% | RXF 393 renal 102% | SF-268 CNS 92.9% | SF-295 CNS 101% | SF-539 CNS 85.4% | UACC-257 melanoma 94.3% | M14 melanoma 95.5% | HCT-15 colon 98.2% | HT29 colon 55.7% | SNB-75 CNS 93.9% | SNB-19 CNS 93.4% | U251 CNS 96.3% | PC-3 prostate 58.8% | SK-MEL-5 melanoma 101% | UACC-62 melanoma 78.6% | SK-MEL-28 melanoma 99.1%

COc1cc(/C=C2\CN(S(=O)(=O)c3ccccc3)C/C(=C\c3cc(CN4CCCCC4)c(O)c(OC)c3)C2=O)cc(CN2CCCCC2)c1O
active: DU-145 prostate -93% | K-562 leukemia -9.62% | MALME-3M melanoma -77.6% | MDA-MB-231 breast -67.8% | RXF 393 renal -88.3% | SF-268 CNS -20.7% | SF-539 CNS -84.6% | M14 melanoma -75.2% | HCT-15 colon -73.8% | HT29 colon -66.7% | SNB-75 CNS -91.7% | SNB-19 CNS -30.1% | U251 CNS -76.7% | PC-3 prostate -36.3% | SK-MEL-5 melanoma -94.8% | LOX IMVI melanoma -87% | SK-MEL-28 melanoma -90.3%
inactive: SF-295 CNS 76.5% | UACC-257 melanoma 83.8% | UACC-62 melanoma 71%

OCCNCCNC(Cc1ccc(Cl)cc1)c1ccccc1 (stereo not given)
inactive: DU-145 prostate 99.7% | K-562 leukemia 88.5% | MALME-3M melanoma 107% | MDA-MB-231 breast 75.7% | RXF 393 renal 84.5% | SF-268 CNS 88.8% | SF-295 CNS 92.2% | SF-539 CNS 72.9% | UACC-257 melanoma 104% | M14 melanoma 90.5% | HCT-15 colon 93.3% | HT29 colon 59.9% | SNB-75 CNS 72.8% | SNB-19 CNS 96.9% | U251 CNS 94.2% | PC-3 prostate 55.3% | SK-MEL-5 melanoma 95.2% | UACC-62 melanoma 59.7% | LOX IMVI melanoma 83.8% | SK-MEL-28 melanoma 81.5%

COC(=O)/C=C1/SC(=Nc2ccc([N+](=O)[O-])cc2)N(CCc2c[nH]c3ccc(O)cc23)C1=O
inactive: DU-145 prostate 57.3% | K-562 leukemia 52.5% | MALME-3M melanoma 68.6% | MDA-MB-231 breast 61.1% | RXF 393 renal 27.3% | SF-268 CNS 43.7% | SF-295 CNS 59.5% | SF-539 CNS 66.2% | UACC-257 melanoma 55.8% | M14 melanoma 46% | HCT-15 colon 46.9% | HT29 colon 42.6% | SNB-75 CNS 54.4% | SNB-19 CNS 40.3% | U251 CNS 36.3% | PC-3 prostate 38.6% | SK-MEL-5 melanoma 50.5% | UACC-62 melanoma 30.1% | SK-MEL-28 melanoma 52.7%
active: LOX IMVI melanoma -21.9%

Nn1c(=O)c(=O)[nH]c2c(cnn2-c2ccccc2)c1=O
inactive: DU-145 prostate 114% | K-562 leukemia 96.4% | MALME-3M melanoma 106% | MDA-MB-231 breast 105% | RXF 393 renal 113% | SF-268 CNS 99.7% | SF-295 CNS 102% | SF-539 CNS 99.8% | UACC-257 melanoma 107% | M14 melanoma 110% | HCT-15 colon 101% | HT29 colon 110% | SNB-75 CNS 92.5% | SNB-19 CNS 103% | U251 CNS 105% | PC-3 prostate 106% | SK-MEL-5 melanoma 101% | UACC-62 melanoma 102% | LOX IMVI melanoma 101% | SK-MEL-28 melanoma 113%

COc1ccc(C(=S)N2CCN(c3ccc(Cl)cc3)CC2)cc1
inactive: DU-145 prostate 113% | K-562 leukemia 88% | MALME-3M melanoma 125% | MDA-MB-231 breast 76.7% | RXF 393 renal 126% | SF-268 CNS 100% | SF-295 CNS 117% | SF-539 CNS 102% | UACC-257 melanoma 96.1% | M14 melanoma 99.7% | HCT-15 colon 116% | HT29 colon 102% | SNB-75 CNS 112% | SNB-19 CNS 86.3% | U251 CNS 101% | PC-3 prostate 103% | SK-MEL-5 melanoma 96.8% | UACC-62 melanoma 84.5% | LOX IMVI melanoma 104% | SK-MEL-28 melanoma 110%

COC(=O)N1CC(Oc2ccccn2)C2CC1c1ccccc1O2 (stereo not given)
inactive: DU-145 prostate 115% | K-562 leukemia 114% | MALME-3M melanoma 104% | MDA-MB-231 breast 89.7% | RXF 393 renal 95.1% | SF-268 CNS 102% | SF-295 CNS 104% | SF-539 CNS 99.4% | UACC-257 melanoma 88% | M14 melanoma 102% | HCT-15 colon 98.8% | HT29 colon 103% | SNB-75 CNS 98.7% | SNB-19 CNS 94.5% | U251 CNS 104% | PC-3 prostate 94.4% | SK-MEL-5 melanoma 99.4% | UACC-62 melanoma 89.5% | LOX IMVI melanoma 96.8% | SK-MEL-28 melanoma 94.8%

O=C1c2ccccc2C(=O)c2c1cc1c(c2[N+](=O)[O-])OCO1
active: RXF 393 renal -63.5% | SF-268 CNS 5.31% | SNB-75 CNS -13.4% | U251 CNS -13.3% | PC-3 prostate -3.71% | LOX IMVI melanoma 2.79%
inactive: DU-145 prostate 17.8% | K-562 leukemia 10.5% | MALME-3M melanoma 85% | MDA-MB-231 breast 11.3% | SF-295 CNS 10.6% | SF-539 CNS 21.3% | UACC-257 melanoma 82.3% | M14 melanoma 73.5% | HCT-15 colon 13.7% | HT29 colon 32.5% | SNB-19 CNS 21.7% | SK-MEL-5 melanoma 80% | UACC-62 melanoma 15.2% | SK-MEL-28 melanoma 103%

Cc1ccc2c(=O)cc(C(=O)Nc3sc4c(c3C(=O)NCc3cccnc3)CCCC4)oc2c1C
inactive: DU-145 prostate 103% | K-562 leukemia 96.4% | MALME-3M melanoma 99.9% | MDA-MB-231 breast 96.9% | RXF 393 renal 116% | SF-268 CNS 93.2% | SF-295 CNS 102% | SF-539 CNS 98.1% | UACC-257 melanoma 104% | M14 melanoma 104% | HCT-15 colon 103% | HT29 colon 109% | SNB-75 CNS 91.7% | SNB-19 CNS 96.1% | U251 CNS 104% | PC-3 prostate 99.2% | SK-MEL-5 melanoma 99.7% | UACC-62 melanoma 96.6% | LOX IMVI melanoma 93.1% | SK-MEL-28 melanoma 104%

CCNc1ccc(-c2nc3ccccc3n3cccc23)cc1
inactive: DU-145 prostate 86.7% | K-562 leukemia 67.6% | MALME-3M melanoma 92.2% | MDA-MB-231 breast 55.8% | RXF 393 renal 87.7% | SF-268 CNS 83.9% | SF-295 CNS 69% | SF-539 CNS 93.5% | UACC-257 melanoma 84.9% | M14 melanoma 77.9% | HCT-15 colon 82.5% | HT29 colon 80% | SNB-75 CNS 67.6% | SNB-19 CNS 92.2% | U251 CNS 82.9% | PC-3 prostate 68.9% | SK-MEL-5 melanoma 71.2% | UACC-62 melanoma 66.2% | LOX IMVI melanoma 73.4% | SK-MEL-28 melanoma 86.5%

Cc1nc2c(c(=O)[nH]1)C(c1ccccc1)c1ccc3ccccc3c1O2 (stereo not given)
inactive: DU-145 prostate 56.2% | K-562 leukemia 11.9% | MALME-3M melanoma 60.9% | MDA-MB-231 breast 46.6% | RXF 393 renal 27.6% | SF-268 CNS 38.2% | SF-295 CNS 22.8% | SF-539 CNS 14.5% | UACC-257 melanoma 34.5% | M14 melanoma 22.2% | HCT-15 colon 23.4% | HT29 colon 84.5% | SNB-75 CNS 13.1% | SNB-19 CNS 30.8% | U251 CNS 26.1% | PC-3 prostate 19.7% | SK-MEL-5 melanoma 36.8% | UACC-62 melanoma 30.4% | LOX IMVI melanoma 35.2% | SK-MEL-28 melanoma 57.7%

Oc1c(CN2CCC(N3CCCCC3)CC2)cc(Cc2cc(CN3CCC(N4CCCCC4)CC3)c(O)c3ncccc23)c2cccnc12
active: K-562 leukemia 5.46% | SF-539 CNS -55.4% | M14 melanoma -26% | UACC-62 melanoma -18.3% | LOX IMVI melanoma 4.36%
inactive: DU-145 prostate 37.1% | MALME-3M melanoma 15.4% | MDA-MB-231 breast 18.3% | RXF 393 renal 57.5% | SF-268 CNS 27.9% | SF-295 CNS 31.1% | UACC-257 melanoma 57.2% | HCT-15 colon 20.6% | HT29 colon 16% | SNB-75 CNS 54.1% | SNB-19 CNS 36.6% | U251 CNS 24.6% | PC-3 prostate 17.7% | SK-MEL-5 melanoma 34.1% | SK-MEL-28 melanoma 31.5%

CCn1c(-c2cc3c([nH]c4ccccc43)c(-c3cccc(O)c3)n2)n[nH]c1=S
active: RXF 393 renal 8.59% | HT29 colon -19.4% | SK-MEL-5 melanoma -1.38%
inactive: DU-145 prostate 62.3% | K-562 leukemia 14.3% | MALME-3M melanoma 51% | MDA-MB-231 breast 46.9% | SF-268 CNS 48.3% | SF-295 CNS 36.8% | SF-539 CNS 30% | UACC-257 melanoma 41% | M14 melanoma 18.1% | HCT-15 colon 50.2% | SNB-75 CNS 22.2% | SNB-19 CNS 62.6% | U251 CNS 23.8% | PC-3 prostate 34.1% | UACC-62 melanoma 43.6% | LOX IMVI melanoma 32.5% | SK-MEL-28 melanoma 53.6%

Cc1ccc2c(-n3nc(C#N)c(C#N)c3N)cc(=O)[nH]c2c1
inactive: DU-145 prostate 94% | K-562 leukemia 76% | MALME-3M melanoma 78.2% | MDA-MB-231 breast 85.5% | RXF 393 renal 100% | SF-268 CNS 94.4% | SF-295 CNS 94% | SF-539 CNS 89.8% | UACC-257 melanoma 87.9% | M14 melanoma 84.9% | HCT-15 colon 87.9% | HT29 colon 93.7% | SNB-75 CNS 110% | SNB-19 CNS 88.6% | U251 CNS 86.4% | PC-3 prostate 71.1% | SK-MEL-5 melanoma 93.5% | UACC-62 melanoma 80.2% | LOX IMVI melanoma 81% | SK-MEL-28 melanoma 94.1%
